The list is not random: actives were taken first. Their share in the collection is about 11%.
Sfp PPTase inh = Sfp phosphopantetheinyl transferase inhibition | Q9F4F7 | Biochemical Sfp PPTase activity, qHTS | Potency, µM, for inactives: largest response in the series, negative = inhibition, usual class: inhibitors | 310,000 compounds, 3.5% hits | AID 1490;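 further: the enzyme is Sfp with the accession as filed and its product quenches rhodamine fluorescence; potency means the concentration at half of the fitted maximal effect; 0% = enzyme reaction without inhibitor and -100% = no enzyme wells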
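Fluorescence-quenching assay: 15 nM Sfp-PPTase preincubated 15 min at room temperature with compound, then 5 uM rhodamine-CoA and 12.5 uM BHQ-2-labelled YbbR peptide added. Fluorescence (ex 525/em 598 nm) read at start and after 30 min; difference gives rate.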
Tau fibril FP = tau fibrillization inhibition (FP) | P10636 | K18 P301L tau heparin fibrillization, Alexa594 FP, 6 h | Potency, µM (series often up to 57.7 µM), without a hit: at the highest dose activity, negative = inhibition, most hits filed as inhibitors | 280,000 compounds, 0.39% hits | AID 1468; further: potency means the concentration at half of the fitted maximal effect; nearly all actives have a fitted effect of over 55% in size
Target sequence (P10636 561-689 P618L limits assumed): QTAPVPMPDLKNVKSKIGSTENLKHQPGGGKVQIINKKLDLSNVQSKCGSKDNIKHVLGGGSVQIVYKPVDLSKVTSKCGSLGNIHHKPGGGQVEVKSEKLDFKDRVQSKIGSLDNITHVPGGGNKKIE
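Compound effects on tau fibrillization are measured by Alexa 594 fluorescence polarization (ex 555, em 632 nm). K18 P301L tau is used at 15 uM with 0.24 uM labeled tracer, and 20 uM heparin induces aggregation over 6 hr at 37 C.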
Tau fluor cs = counter-screen for tau fibril formation inhibitors; tau K18 P301L Alexa594 fluorescence, heparin fibrillization; Potency, µM (series often up to 57.7 µM), inactives show at the highest dose activity change, negative = decrease; 280,000 compounds, 0.93% hits; AID 1463; further: potency means the concentration at half of the fitted maximal effect; nearly all actives have a fitted effect of over 55% in size
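Human tau K18 P301L (15 uM unlabeled, 0.24 uM Alexa 594-labeled) in 100 mM sodium acetate pH 7 with 20 uM heparin, 6 hr at 37 C. ThT 30 uM added, 1 hr ambient; Alexa 594 FP and total fluorescence read at 555/632 nm.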
FBPA coupling cs = counter-screen for Giardia aldolase inhibitors: coupling enzyme system. coupling enzyme system counterscreen, AmpLite Red fluorescence. activity change, negative = inhibition, % at 58.2 µM, hits read low. 290,000 compounds, 0.67% hits. AID 2472; in the data active means activity change below about -30%
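First, compound is pin-transferred into glyceraldehyde-3-phosphate coupling-enzyme reagent at 57.5 uM final and held 10 min at RT. Next, substrate, coupling system and AmpLite Red are added. After 20 min RT, fluorescence (525/598 nm) is read.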
Tau fibril ThT = inhibitors of human tau fibril formation, thioflavin T binding; P10636; recombinant tau K18 P301L (four-repeat tau fragment), heparin-induced fibrillization, ThT fluorescence; Potency, µM (highest dose often 57.4 µM), inactives show at the highest dose activity, negative = inhibition, most hits filed as inhibitors; 270,000 compounds, 2.1% hits; AID 1460; further: potency means the concentration at half of the fitted maximal effect; nearly all actives have a fitted effect of over 55% in size
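In this qHTS, human K18 P301L tau is incubated with compound and heparin for 6 hr at 37 C, and Thioflavin T fluorescence then reports fibril load.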
G9a inh = inhibitors of human histone lysine methyltransferase G9a; AID 504332; G9a H3K9 monomethylation, AlphaScreen, 2 h; 350,000 compounds, 8.8% hits; Potency, µM (top dose mostly 102 µM), for the others: at the highest dose activity, negative = inhibition, most hits filed as inhibitors; Q96KQ7; further: potency means the concentration at half of the fitted maximal effect; nearly all actives have a fitted effect of over 75% in size
Target sequence (Q96KQ7 913-1193 limits assumed): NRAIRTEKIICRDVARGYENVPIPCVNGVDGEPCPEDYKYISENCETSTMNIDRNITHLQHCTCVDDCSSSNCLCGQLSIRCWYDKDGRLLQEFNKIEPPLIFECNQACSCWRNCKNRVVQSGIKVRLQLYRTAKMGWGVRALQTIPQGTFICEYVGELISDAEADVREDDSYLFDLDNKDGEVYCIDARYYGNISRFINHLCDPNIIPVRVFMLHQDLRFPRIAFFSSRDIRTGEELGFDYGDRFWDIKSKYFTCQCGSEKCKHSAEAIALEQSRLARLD
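Signal arises when biotinylated H3K9 peptide, once monomethylated, bridges streptavidin donor and antibody-captured acceptor beads. Enzyme at 20 nM was preincubated 15 min with test compounds; peptide 500 nM and SAM 20 uM then reacted for 2 h.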
* = called active by the depositor; ? = inconclusive; / = not tested or not shown; [ ] = another dose, or the depositor's remark. Unless noted, the call rests on the fitted dose curve; in most records, active means well fitted curve in the direction sought with a large enough effect; inconclusive means small, poorly fitted or top-dose-only effect, or another doubt; inactive means no such curve, though single readings can be large; an effect the other way counts as inactive or inconclusive. Unless noted, on the % scale 0 is the no-effect control and ±100 the full control effect.

SMILES	Sfp PPTase inh	Tau fibril FP	Tau fluor cs	FBPA coupling cs	Tau fibril ThT	G9a inh
CN(C)C(=O)c1ccc2c(c1[N+](=O)[O-])C(=O)c1ccccc1C2=O	17%	-4%	-6%	-43*	-9%	?
COc1cccc(CN2CCC(C(=O)N3CCC(C)CC3)CC2)c1	?	-7%	0%	2	-5%	18µM*
CN(C)c1ccc(C(CNC(=O)Cc2ccc(Cl)cc2)N2CCOCC2)cc1 (centres undefined)	/	-7%	-25%	/	?	?
O=C(NCc1ccccc1)c1ccc2c(=O)n(CCCN3CCCC3=O)c(=S)[nH]c2c1	1%	-2%	-18%	5	-10%	45µM*
CC1=C(C(=O)OCc2ccccc2)C(C2CCCCC2)NC(=O)N1CCCCCC(=O)O (centres undefined)	-3%	-7%	-11%	16	-13%	/
COc1ccc(-c2cc(-c3c(O)c(OC)c4occc4c3OC)[nH]n2)cc1OC	-15%	11%	14µM*[quencher]	0	11µM*	-6%[0.0925 µM]
CCc1ccc(CNC(=O)c2ccc3c(c2)nc2n3CCCCC2)cc1	/	5%	-1%	/	-9%	-7%[59 µM]
O=C1Nc2ccc(S(=O)(=O)Nc3ccccc3O)c3cccc1c23	/	-11%	-28%	/	-17%	13µM*
CCOc1ccc(Br)cc1C1C(C(=O)Nc2ccccc2OC)=C(C)Nc2nnnn21 (centres undefined)	/	-11%	-3%	/	-3%	-2%[59 µM]
CCN(CCNC(=O)CN(C)S(=O)(=O)c1cccc2nsnc12)c1ccccc1	-13%	13%	-21%	-9	-13%	40µM*
CCOC(=O)c1[nH]c2ccccc2c1NC(=O)c1ccco1	50µM*	7%	-8%	-28	-8%	-37%[12.7 µM]
CCn1c(NCc2cccc(Cl)c2)nc2ccccc21	/	-3%	-15%	/	-3%	11%[59 µM]
O=C(Cn1nnc2ccccc21)Nc1ccc(Cl)cn1	14%	4%	4%	1	7%	2%
COc1ccc(OC)c(NC(=O)CCN2CCN(c3ccccc3F)CC2)c1	?	1%	-19%	-3	-8%	?
CN[C@@H]1[C@H](O[C@@H]2O[C@H](C)[C@@](O)(CO)[C@H]2O[C@H]2[C@H](O)[C@H](O)[C@H](N=C(N)N)[C@@H](O)[C@@H]2N=C(N)N)O[C@@H](CO)[C@H](O)[C@H]1O	0%	-12%	-10%	0	?	10µM*
O=[N+]([O-])c1ccccc1OCCN1CCOCC1	-2%	/	/	0	/	/
O=C(CCCc1c[nH]c2ccccc12)NCCc1c[nH]c2ccccc12	18%	/	/	-3	/	45µM*
COCCCNC(=O)C1CCN(c2nnc(-n3cccc3CNc3ccc(C)cc3)s2)CC1	/	6%	-18%	/	-18%	-5%[59 µM]
CN1C(=O)CC2(C=CC(=O)C=C2OC(=O)c2ccccc2)c2ccccc21 (centres undefined)	-26%	/	/	4	/	/
O=C(O)c1ccc2c(c1)C(=O)N([C@H](Cc1c[nH]c3ccccc13)C(=O)O)C2=O	15%	/	/	6	/	0%[12.7 µM]
Cc1ccc(C(=O)Nc2c(-c3cccs3)nc3cc(C)ccn23)cc1	-16%	6%	-15%	1	-10%	4%[59 µM]
CCn1c(COc2ccccc2)nnc1SCC(=O)c1cccc([N+](=O)[O-])c1	-2%	9%	-30%	/	?	40µM*
COc1ccccc1CN1CN(S(=O)(=O)c2ccccc2)c2nc3ccccc3nc21	4%	-19%	?	-1	-13%	32µM*
Cc1ccc(S(=O)(=O)Cn2nnnc2C(C(C)C)N2CCSCC2)cc1 (centres undefined)	9%	-2%	-10%	-1	-4%	35µM*
O=C(O)C1CSC(c2ccncc2)N1 (centres undefined)	-70%	?	-11%	2	?	-25%[12.7 µM]
CCc1ccc(C2=NN(CCC(=O)NCCc3ccccc3)C(=O)CC2)cc1	/	-2%	0%	/	-11%	5%[59 µM]
COc1cc(-c2noc(CN3CCN(c4ccccc4)CC3)n2)cc(OC)c1OC	/	6%	-16%	/	-7%	?
